From PubChem BioAssay AID1159580 (chemical genetic matrix, 2015)
Several values for one entry are separate records, joined by “and”; a condition that tells them apart may be missing. Identical values can stand only once. Hit rate of the full screen: of about 5,500 compounds, about 2,000 (36%) were called active. Roughly 18% stayed inconclusive and do not appear here. Cut-off read from the data, not from the text of the source: active = normalized growth mostly below about 0.91 (no sharp cut-off); inconclusive = no clear call, values can overlap the other calls; inactive = mostly above about 0.92. The list shows a part of the results.

Assay: chemical genetic growth profiling, strain panel (AID 1159580);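 note: tested at 20 µM; growth read once vehicle control cultures reached saturation at 30 °C; 1 = growth at the plate median or of vehicle wells; lower values mean less growth of the strain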
Conditions: growth OD

Measured: normalized growth

N[C@@H](C(=O)N[C@@H]1C(=O)N2C(C(=O)O)=C(Cl)CS[C@H]12)c1ccccc1
active: S. cerevisiae deletion strains, locus YPL241C, strain CIN2, hits give low values 1.09 [resistant]
inactive: S. cerevisiae deletion strains, locus YAL013W, strain DEP1, hits give low values 1.01 | S. cerevisiae deletion strains, locus YBR021W, strain FUR4, hits give low values 1 | S. cerevisiae deletion strains, locus YBR229C, strain ROT2, hits give low values 1.02 | S. cerevisiae deletion strains, locus YCL029C, strain bik1, hits give low values 1.03 | S. cerevisiae deletion strains, locus YDL035C, strain GPR1, hits give low values 1.01 | S. cerevisiae deletion strains, locus YDL074C, strain BRE1, hits give low values 1.02 | S. cerevisiae deletion strains, locus YDL101C, strain DUN1, hits give low values 1.01 | S. cerevisiae deletion strains, locus YDL134C, strain PPH21, hits give low values 1.01 | S. cerevisiae deletion strains, locus YDL185W, strain tfp1, hits give low values 1.02 | S. cerevisiae deletion strains, locus YDL192W, strain arf1, hits give low values 1.02 | S. cerevisiae deletion strains, locus YDR101C, strain arx1, hits give low values 1.01 | S. cerevisiae deletion strains, locus YDR150W, strain NUM1, hits give low values 1.01 | S. cerevisiae deletion strains, locus YDR162C, strain NBP2, hits give low values 1.02 | S. cerevisiae deletion strains, locus YDR318W, strain mcm21, hits give low values 1.02 | S. cerevisiae deletion strains, locus YDR388W, hits give low values 1.02 | S. cerevisiae deletion strains, locus YDR502C, strain sam2, hits give low values 1.02 | S. cerevisiae deletion strains, locus YEL061C, strain CIN8, hits give low values 1.01 | S. cerevisiae deletion strains, locus YER110C, hits give low values 1.03 | S. cerevisiae deletion strains, locus YER155C, strain BEM2, hits give low values 1 | S. cerevisiae deletion strains, locus YER167W, strain BCK2, hits give low values 1.01 | S. cerevisiae deletion strains, locus YGL078C, strain dbp3, hits give low values 1.02 | S. cerevisiae deletion strains, locus YGL086W, strain mad1, hits give low values 1.01 | S. cerevisiae deletion strains, locus YGL248W, strain PDE1, hits give low values 1.02 | S. cerevisiae deletion strains, locus YGR078C, strain PAC10, hits give low values 1.01 | S. cerevisiae deletion strains, locus YGR135W, strain pre9, hits give low values 1.01 | S. cerevisiae deletion strains, locus YGR229C, strain SMI1, hits give low values 1.01 | S. cerevisiae deletion strains, locus YGR252W, strain gcn5, hits give low values 1.04 | S. cerevisiae deletion strains, locus YHR030C, strain SLT2, hits give low values 1.01 and 0.982 | S. cerevisiae deletion strains, locus YHR079C, strain IRE1 (second series), hits give low values 1.02 | S. cerevisiae deletion strains, locus YHR079C, strain IRE1, hits give low values 0.976 | S. cerevisiae deletion strains, locus YHR094C, strain hxt1, hits give low values 1.02 | S. cerevisiae deletion strains, locus YHR129C, strain ARP1, hits give low values 1.01 | S. cerevisiae deletion strains, locus YHR200W, strain rpn10, hits give low values 1.03 | S. cerevisiae deletion strains, locus YIL066C, strain RNR3, hits give low values 1.03 | S. cerevisiae deletion strains, locus YIL073C, strain SPO22, hits give low values 1.08 | S. cerevisiae deletion strains, locus YIL125W, strain kgd1, hits give low values 1.02 | S. cerevisiae deletion strains, locus YIR030C, strain dcg1, hits give low values 1.03 | S. cerevisiae deletion strains, locus YJL095W, strain BCK1, hits give low values 1.01 and 0.976 | S. cerevisiae deletion strains, locus YJL134W, strain LCB3, hits give low values 1.01 | S. cerevisiae deletion strains, locus YJL168C, strain set2, hits give low values 1.02 | S. cerevisiae deletion strains, locus YJL187C, strain SWE1 (second series), hits give low values 1.02 | S. cerevisiae deletion strains, locus YJR043C, strain POL32, hits give low values 1.01 | S. cerevisiae deletion strains, locus YJR066W, strain TOR1, hits give low values 0.928 | S. cerevisiae deletion strains, locus YJR075W, strain HOC1, hits give low values 0.999 | S. cerevisiae deletion strains, locus YKL009W, strain mrt4, hits give low values 1.02 | S. cerevisiae deletion strains, locus YKL068W, hits give low values 1.03 | S. cerevisiae deletion strains, locus YKL085W, strain MDH1 (second series), hits give low values 1.02 | S. cerevisiae deletion strains, locus YKL085W, strain MDH1, hits give low values 1.02 | S. cerevisiae deletion strains, locus YKL190W, strain CNB1, hits give low values 1.01 | S. cerevisiae deletion strains, locus YKR001C, strain vps1, hits give low values 1.02 | S. cerevisiae deletion strains, locus YLR039C, strain RIC1, hits give low values 1.05 | S. cerevisiae deletion strains, locus YLR058C, strain SHM2, hits give low values 1.01 | S. cerevisiae deletion strains, locus YLR102C, strain apc9, hits give low values 1.03 | S. cerevisiae deletion strains, locus YLR113W, strain HOG1, hits give low values 1 | S. cerevisiae deletion strains, locus YLR262C, strain YPT6, hits give low values 1.04 | S. cerevisiae deletion strains, locus YLR268W, strain sec22, hits give low values 1.02 | S. cerevisiae deletion strains, locus YLR330W, strain CHS5, hits give low values 1.01 | S. cerevisiae deletion strains, locus YLR342W, strain FKS1 (second series), hits give low values 0.986 | S. cerevisiae deletion strains, locus YLR371W, strain rom2, hits give low values 1.01 | S. cerevisiae deletion strains, locus YLR418C, strain cdc73, hits give low values 1.03 | S. cerevisiae deletion strains, locus YML016C, strain PPZ1, hits give low values 1.01 | S. cerevisiae deletion strains, locus YML032C, strain rad52, hits give low values 1.02 | S. cerevisiae deletion strains, locus YML124C, strain tub3, hits give low values 1.02 | S. cerevisiae deletion strains, locus YMR078C, strain ctf18, hits give low values 1.04 | S. cerevisiae deletion strains, locus YMR223W, strain ubp8, hits give low values 1.02 | S. cerevisiae deletion strains, locus YMR263W, strain SAP30, hits give low values 1.01 | S. cerevisiae deletion strains, locus YMR307W, strain GAS1, hits give low values 1.05 | S. cerevisiae deletion strains, locus YNL067W, strain RPL9B, hits give low values 1.01 | S. cerevisiae deletion strains, locus YNL128W, strain TEP1, hits give low values 0.998 | S. cerevisiae deletion strains, locus YNL153C, strain GIM3, hits give low values 1.01 | S. cerevisiae deletion strains, locus YNL183C, strain NPR1, hits give low values 0.932 | S. cerevisiae deletion strains, locus YNL233W, strain BNI4, hits give low values 1.01 | S. cerevisiae deletion strains, locus YNL250W, strain rad50, hits give low values 1.01 | S. cerevisiae deletion strains, locus YNL271C, strain bni1, hits give low values 1.02 | S. cerevisiae deletion strains, locus YNL298W, strain CLA4, hits give low values 1.03 | S. cerevisiae deletion strains, locus YNL307C, strain MCK1, hits give low values 1.02 | S. cerevisiae deletion strains, locus YNL322C, strain KRE1, hits give low values 1.01 | S. cerevisiae deletion strains, locus YNR052C, strain pop2, hits give low values 1.02 | S. cerevisiae deletion strains, locus YOL006C, strain TOP1, hits give low values 1.02 | S. cerevisiae deletion strains, locus YOL012C, strain htz1 1.44 | S. cerevisiae deletion strains, locus YOL147C, strain pex11, hits give low values 1.02 | S. cerevisiae deletion strains, locus YOR061W, strain CKA2, hits give low values 1 | S. cerevisiae deletion strains, locus YOR069W, strain VPS5, hits give low values 0.999 | S. cerevisiae deletion strains, locus YOR136W, strain idh2, hits give low values 1.02 | S. cerevisiae deletion strains, locus YOR144C, strain elg1, hits give low values 1.02 | S. cerevisiae deletion strains, locus YOR184W, strain ser1, hits give low values 1.02 | S. cerevisiae deletion strains, locus YOR231W, strain MKK1, hits give low values 0.987 | S. cerevisiae deletion strains, locus YOR316C, strain cot1, hits give low values 1.02 | S. cerevisiae deletion strains, locus YPL055C, strain LGE1, hits give low values 1 | S. cerevisiae deletion strains, locus YPL256C, strain CLN2, hits give low values 0.971 | S. cerevisiae deletion strains, locus YPR119W, strain clb2, hits give low values 1.03 | S. cerevisiae deletion strains, locus YPR141C, strain kar3, hits give low values 1.03 | S. cerevisiae deletion strains, locus YPR163C, strain tif3, hits give low values 1.02 | S. cerevisiae deletion strains, locus YPR167C, strain met16, hits give low values 1.02 | S. cerevisiae deletion strains, strain wtn01, hits give low values 1.02 | S. cerevisiae strains, strain wild type, hits give low values 1.01
